PubChem BioAssay (NCI)
This is part of a sample that, as a whole, favours compounds with a hit. Of some 83,000 tested, about 20% had one in any assay.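 Activity criterion: percent growth below 10, measured after cells in 96-well plates were exposed to a single compound concentration for 48 hours.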 Values without a mark were called inactive. Calls of active or inactive are those of the source.

How the values were obtained:
Assay in all cases: NCI-60 one-dose screen, 48 h (100 = growth as untreated, 0 = no growth, -100 = all killed)
Settings in all cases: 10 µM unless noted
T-47D breast = tested on: T-47D breast
BT-549 breast = tested on: BT-549 breast
MDA-MB-435 melanoma = tested on: MDA-MB-435 melanoma
SW-620 colon = tested on: SW-620 colon
MCF7 breast = tested on: MCF7 breast
HCT-116 colon = tested on: HCT-116 colon
HCC-2998 colon = tested on: HCC-2998 colon
KM12 colon = tested on: KM12 colon

Structure (SMILES) | growth (T-47D breast) | growth (BT-549 breast) | growth (MDA-MB-435 melanoma) | growth (SW-620 colon) | growth (MCF7 breast) | growth (HCT-116 colon) | growth (HCC-2998 colon) | growth (KM12 colon)
CN1C(=O)C(C(=O)/C=C/c2ccccc2C(=O)O)C(=O)N(C)C1=O | 89.2% | 90.4% | 101% | 109% | 112% | 97.3% | 116% | 104%
CC(C)CC1NC(=O)C(CC(C)C)N(CO)C1=O (centres undefined) | 96.5% | 101% | 111% | 112% | 92.7% | 98.8% | 102% | 110%
CCN1CCN(Cc2ccc(NC(=O)Nc3ccc(-n4ccc5c(NC(=O)c6ccccc6)nccc54)cc3)cc2C(F)(F)F)CC1 | 75.6% | 68.5% | -61.5% (active) | -11.9% (active) | -90% (active) | -83.6% (active) | 68.3% | 14.3%
O=C(O/C(=C/c1ccccc1)C(F)(F)F)c1ccccc1 | 101% | 105% | 107% | 113% | 102% | 105% | 102% | 99.4%
CCCCOc1nc2ccccc2cc1/C=C/c1cc(/C=C/c2cc3ccccc3nc2OCCCC)n(-c2ccccc2)n1 | 102% | 93.2% | 108% | 101% | 99.1% | 93.1% | 119% | 103%
COc1ccc(-c2nc3c(c(-c4ccc(Cl)cc4)nn3-c3ccccc3)c(-c3ccc(O)cc3)c2C#N)cc1 | 24.6% | 54.4% | 44.3% | 48.5% | 13.6% | 12% | 70.3% | 34.4%
COc1ccc(NC(=O)c2sc3c(=O)[nH]c(C(F)(F)F)nc3c2C)cc1 | 89.7% | 103% | 103% | 112% | 84.3% | 100% | 111% | 106%
COc1cc(CN2CCC(N3CCCC3=O)c3ccccc32)cc(OC)c1OC (centres undefined) | 68.3% | 124% | 90.4% | 92.3% | 70.9% | 68.8% | 93.2% | 97.1%
Clc1cc(Cl)cc(-c2cnc3nonc3n2)c1 | 59.8% | 95.6% | 103% | 63.9% | 69.5% | 72.9% | 97.5% | 90%
CC(C)c1ccc2c(c1)CCC1C2CCCC1(C)NCc1ccccc1 (centres undefined) | 12.8% | 106% | 18.2% | 3.49% (active) | 75.5% | 60.3% | -91.3% (active) | 23.1%
CC(=O)Oc1c(Cl)c(Cl)c(Cl)c(Cl)c1Cl | 89.2% | 95.4% | 102% | 102% | 93.8% | 99.4% | 94.9% | 103%
c1coc(CNc2c3ccccc3nc3ccccc23)c1 | 69.3% | 97.4% | 87.6% | 42.3% | 21.3% | 24.1% | 68.9% | 85.5%
COc1cc2ncnc(Nc3ccc(S(=O)(=O)Nc4cc(C)on4)cc3)c2cc1OCCCN1CCN(c2ccc([N+](=O)[O-])cc2)CC1 | 102% | 109% | 103% | 105% | 106% | 109% | 111% | 106%
O=C(O)CSc1ccc(NCc2oc(CO)cc(=O)c2O)cc1 | 108% | 92.8% | 116% | 105% | 93.8% | 95.2% | 99.9% | 100%
CCOC(=O)C(Cc1ccccc1)n1c(O)c(/C=N/c2ncc(Cc3ccc(Cl)cc3Cl)s2)sc1=S (centres undefined) | -3.64% (active) | -1.04% (active) | 17.2% | 12% | 3.1% (active) | 1.61% (active) | 16.5% | 10.8%
CC1=C(O)C(=O)CC1 | 103% | 89% | 98.1% | 108% | 91.8% | 105% | 99.7% | 104%
N/C(=N\OC(=O)c1ccccc1)C(Cc1ccccc1)C(=O)NOC(=O)c1ccccc1 (centres undefined) | 76.1% | 26.4% | 5.12% (active) | 65.3% | 51.3% | 2.08% (active) | 96.4% | 24.2%

Structure (SMILES) | growth (T-47D breast) | growth (BT-549 breast) | growth (MDA-MB-435 melanoma) | growth (SW-620 colon) | growth (MCF7 breast) | growth (HCT-116 colon) | growth (HCC-2998 colon) | growth (KM12 colon)
CCN(C(=O)CCl)C(C)(C)C(SSSC(c1ccc(Cl)cc1)C(C)(C)N(CC)C(=O)CCl)c1ccc(Cl)cc1 (centres undefined) | 87.1% | 85.8% | 36.4% | 72.6% | 57.1% | 48% | 85.6% | 85.6%
CC(C)(C)[Si](C)(C)OC1[C@@H](CNC(N)=O)O[C@@H](n2cnc3c(NC(=O)Nc4ccccc4)ncnc32)[C@H]1O[Si](C)(C)C(C)(C)C (some centres undefined) | 64.6% | 80.1% | 53% | 62% | 17.9% | 0.343% (active) | 19% | 48.9%
COc1cccc(/C(C)=N/NC(=O)CSc2nc3ccccc3c(=O)n2CCc2ccc(S(N)(=O)=O)cc2)c1 | 40% | 62.9% | 38.4% | 30.7% | 20.5% | -50.5% (active) | 69.1% | 14%
C#CCNc1nc(NCCNC(=O)CCl)nc(N(C)CCCCc2ccccc2)n1 | 93% | 76.3% | 98.7% | 97.9% | 86% | 79.1% | 108% | 99.1%
O=[N+]([O-])c1ccc(N/N=C/c2ccccc2O)nc1 | 24% | 47.8% | 46.8% | 52.6% | 16.8% | 22.3% | 14.7% | 27%
COc1cc(/C=C/c2cc(/C=C/c3ccc(O)c(OC)c3)n(C(=O)c3ccccc3Br)n2)ccc1O | 49% | 14.5% | -30.5% (active) | 20.9% | 20.2% | 6.9% (active) | 40.9% | 4.98% (active)
Nc1nc(N)c2cc(NCc3ccc(Cl)c(Cl)c3)ccc2n1 | -81.3% (active) | 46.3% | -68.1% (active) | -77.4% (active) | -72.8% (active) | -88.2% (active) | – | -94.4% (active)
FC(F)(F)c1nn[nH]n1 | 101% | 109% | 101% | 112% | 97.3% | 108% | – | 99.6%
CCCCCCCCCCCCCC1=NC(C)(C)CN1C(C)C | -22.3% (active) | 22.8% | -57.3% (active) | -67.2% (active) | -41.3% (active) | -72.6% (active) | – | -75.5% (active)
O=C(Nc1ccncc1)C(=O)c1cn(S(=O)(=O)c2cccc(Cl)c2F)c2ccccc12 | 74.2% | 62.1% | 8.25% (active) | 59.6% | 35.2% | 31.3% | – | 63.1%
COc1cnc2c(c1)C(=O)c1c-2n(CCCN2CCCC2)c(=O)c2cc(Cl)ccc12 | 29.3% | 44.5% | 61.1% | -89.4% (active) | -46.1% (active) | -92.8% (active) | – | 42.4%
Cc1ccccc1C1CC(=O)c2ccccc2C1C (centres undefined) | 107% | 131% | 91.3% | 99.2% | 115% | 95.3% | – | 107%
COCc1nc(NS(=O)(=O)c2ccc(N)cc2)nc(C)c1Br | 96.1% | 106% | 107% | 103% | 103% | 94.3% | – | 107%
Nc1ncnc2c1N=C(c1ccc3c(c1)OCO3)CC(c1ccc(Cl)cc1)N2 (centres undefined) | 55.8% | 81.2% | 78.7% | 79.9% | 56.6% | 87.3% | – | 71.7%
CCN1C(=O)/C(=C/N2N=C(c3ccc(Cl)cc3)CC2c2ccc(OC)cc2)SC1=S (centres undefined) | 70.1% | 85.1% | 97.1% | 97.6% | 82.4% | 85.8% | – | 97.6%
COc1ccc(C(=O)N2N=C(c3ccc(F)cc3)CC2c2cn(-c3ccccc3)nc2-c2ccccc2)cc1 (centres undefined) | 50.6% | 77.3% | 62.5% | 47.3% | 33.7% | 7.49% (active) | – | 50.6%
